PostGolgi yeast: growth inhibition of a yeast mutant, post-Golgi transport screen; post-Golgi transport phenotypic cell assay; inhibition, % at 10 µM; 98,000 compounds, 0.9% hits;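 note: yeast cells grown in 1536-well plates; yeast grown about 18 h at 30C before absorbance read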
PostGolgi ctrl: growth of the yeast control strain, post-Golgi counter-screen; efflux-deficient yeast background strain, growth absorbance A615, 16 h; inhibition, % at 10 µM; 98,000 compounds, 5% hits
CYP2C9 activ: increases human cytochrome P450 2C9 activity; recombinant CYP2C9, luciferin-H conversion, luminescence; stronger effect = higher value; factor 1 = untreated enzyme, 0 = blocked; activation factor at 5 µM; 96,000 compounds, 1.4% hits;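 active = activation factor of 2 or more for CYP2C9 at a 5 µM dose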;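 note: 0 = sulfaphenazole-blocked wells and 1 = vehicle-only wells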
Target sequence (P11712 whole entry, looked up): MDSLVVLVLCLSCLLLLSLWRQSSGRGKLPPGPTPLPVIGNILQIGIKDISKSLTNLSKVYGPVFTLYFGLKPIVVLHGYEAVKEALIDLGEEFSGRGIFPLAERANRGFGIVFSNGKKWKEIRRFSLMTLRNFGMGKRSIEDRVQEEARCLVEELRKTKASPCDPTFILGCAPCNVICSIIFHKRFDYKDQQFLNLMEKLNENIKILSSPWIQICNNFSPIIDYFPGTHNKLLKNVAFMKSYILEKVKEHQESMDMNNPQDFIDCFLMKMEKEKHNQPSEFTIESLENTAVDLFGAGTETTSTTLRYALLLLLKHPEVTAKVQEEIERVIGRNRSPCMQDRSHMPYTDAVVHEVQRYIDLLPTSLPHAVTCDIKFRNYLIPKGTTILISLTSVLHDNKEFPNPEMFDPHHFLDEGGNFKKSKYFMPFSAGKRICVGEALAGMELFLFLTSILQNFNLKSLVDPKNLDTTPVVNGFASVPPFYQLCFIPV
CYP2C19 activ: activators of human cytochrome P450 2C19; P33261; recombinant CYP2C19, luciferin-H EGE luminescence; stronger effect = higher value; 0 = fully inhibited enzyme, 1 = untreated enzyme; activation factor at 5 µM; 96,000 tested, under 10 active;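 active = activation factor of at least 2 at 5 µM in the primary screen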;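 note: 0 = wells with 2.5 mM tranylcypromine and 1 = vehicle-only wells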
CYP2C9 inhib: human CYP2C9 inhibition; CYP2C9 Supersomes, luciferin-H conversion, luminescence; inhibition, % at 5 µM; 96,000 compounds, 20% hits; AID 777;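 active = blocking of liver enzyme CYP2C9 beyond about 50% at 5 µM, limit read from the data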
CYP2C19 inh: human CYP2C19 inhibition; P33261; CYP2C19 Supersomes, luciferin-H EGE luminescence, 30 min; 96,000 compounds, 21% hits; inhibition, % at 5 µM;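 active = CYP2C19 inhibition above a set limit at 5 µM in the primary screen, cut at about 50% in these data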;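 note: plate controls were negative control wells for no effect and 2.5 mM tranylcypromine positive control for full effect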
Numbers without * were called inactive; · = no result given. Compounds with a hit are over-represented: about 32% of the library has one in this group of screens. Cut-off read from the data, not from the text of the source, unless noted: active = inhibition above about 30%; inactive = the rest.

SMILES	PostGolgi yeast	PostGolgi ctrl	CYP2C9 activ	CYP2C19 activ	CYP2C9 inhib	CYP2C19 inh
CC(C)c1nc(SCC(=O)c2ccccc2)c2c(=O)n(C)c(=O)n(C)c2n1	4	4	0.9	1	9	-2
CN1CCN(CC(C)(C)NS(=O)(=O)c2ccc(Cl)cc2)CC1	5	2	1	0.1	1	95*
O=C(c1ccco1)N1CCN(S(=O)(=O)c2cccc(C(F)(F)F)c2)CC1	1	5	0.3	0.2	71*	83*
N#Cc1nc(-c2ccccc2Cl)oc1NCc1ccco1	-2	31*	0.2	0.4	83*	64*
COC(=O)C1=C(C)NC(=O)/C1=C\c1cc(C)n(-c2ccccc2C)c1C	10	32*	1	1	4	4
C=CCNC(=S)N1CCN(c2ncc3c(=O)c(C(=O)O)cn(CC)c3n2)CC1	7	6	1.1	1.1	-5	-11
C=CCSc1n[nH]c(-c2ccccc2)n1	-3	2	0.9	0.6	10	36
COc1ccc(C(=O)Nc2ccccc2-c2nnn(CC(=O)NCc3ccco3)n2)cc1	11	0	0.3	0.7	75*	31
O=c1c2ccccc2c2c(O)nc(-c3ccccc3)n2n1Cc1ccccc1	2	22	0.5	0.9	54*	10
CCOc1cc(C)nc(N2CCCC(C(=O)NCc3ccccc3F)C2)n1 (stereo not given)	17	12	1.2	0.4	-20	58*
COc1ccc(C(=O)NCCc2c[nH]c3ccccc23)cc1S(=O)(=O)N1CCOCC1	4	9	0.4	0.8	61*	19
COc1ccc(C(=O)CN2C(=O)c3ccccc3C2=O)c(OC)c1C	-2	-1	0.3	0.2	72*	83*
CN(C(=O)c1ccco1)c1nc2c(s1)CCCC2	2	16	0.4	0.6	62*	45
O=C(CSc1cccc2cccnc12)N1CCCC1	-6	2	1.3	0.8	-27	22
CCOC(=O)N1CCC2(CC1)C(C(=O)C13CC4CC(CC(C4)C1)C3)C2(C#N)C#N (stereo not given)	-2	14	0.5	0.3	52*	67*
CC1=CC2=C(OC1N(C)C)c1cccc3cccc(c13)C2=O (stereo not given)	19	7	1	0.9	-5	11
c1ccc2c(c1)ccc1nnc(SCc3ccc4c(c3)OCO4)n12	-7	6	0.6	0.5	36	48
CC(C)P(=O)(Cc1cccc(C#N)c1)C(C)C	16	6	1	0.9	3	11
Cc1ccc2[nH]c(=O)c(C(c3nnnn3C(C)(C)C)N(Cc3ccco3)CC3CCCO3)cc2c1 (stereo not given)	9	-6	1	0.9	4	9
C=CCn1c(Cc2csc(N)n2)nnc1SCC(=O)OCC	23	7	1.1	0.6	-8	40
COc1cccc(N2C(=O)C3C(C2=O)C2C=CC3C23CC3)c1 (stereo not given)	0	12	1	0.7	0	33
Cc1ccc(-c2nn(C)c(=O)c3ccccc23)cc1CNC(=O)/C=C/c1ccccc1	3	15	0.7	0.6	31	42
CCOC(=O)Cc1c(C)c2c(C)nn(-c3ccccc3)c2oc1=O	-1	19	0.7	0.9	35	11
CCSC(=Nc1ccccc1)C1=C(O)COC1=O	4	3	0.9	1	5	1
Cc1nonc1NC(=O)c1ccc(Cl)c(S(=O)(=O)N2CCCCC2)c1	-3	-3	1.2	0.3	-18	68*
O=C(CN(C(=O)c1ccc(Cl)cc1)N1C(=O)C2CCCCC2C1=O)c1ccc(Cl)cc1 (stereo not given)	-20	0	0.9	0.9	8	6
Brc1c(CSc2nncn2-c2ccccc2)nc2sccn12	-5	0	1.1	0.8	-12	21
Cc1[nH]nc(SCC(=O)N2CCCCC2)c1[N+](=O)[O-]	7	5	0.5	0.4	48	65*
Cc1ccc(C(=O)N(CC(=O)NC2CCCC2)Cc2cccs2)s1	8	4	0.1	0.3	88*	74*

Screens deposited in PubChem BioAssay by several laboratories.
